# Experimental data from PubChem BioAssay (NCATS).
# Unmarked numbers belong to inactive results. Inconclusive results are not listed. The source made the active and inactive calls. Unless noted, calls follow the shape of the dose curve; as a rule, active = well fitted curve in the direction sought with a large enough effect; inconclusive = small, poorly fitted or top-dose-only effect, or another doubt; inactive = no such curve, though single readings can be large; an effect the other way counts as inactive or inconclusive.
# Molecular target: Glucocorticoid receptor (Homo sapiens) (UniProt P04150)
# Assay: GR-GFP Redistribution (AID 450;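 active = compounds whose dose series gives a full or clear partial fitted curve of increased nuclear translocation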; also: potency is read from the fitted curve at half-maximal effect)
# Details: U2OS GR-GFP nuclear translocation, laser cytometry, 2 h
# Chain of Glucocorticoid receptor (Homo sapiens) (P04150 whole entry, looked up): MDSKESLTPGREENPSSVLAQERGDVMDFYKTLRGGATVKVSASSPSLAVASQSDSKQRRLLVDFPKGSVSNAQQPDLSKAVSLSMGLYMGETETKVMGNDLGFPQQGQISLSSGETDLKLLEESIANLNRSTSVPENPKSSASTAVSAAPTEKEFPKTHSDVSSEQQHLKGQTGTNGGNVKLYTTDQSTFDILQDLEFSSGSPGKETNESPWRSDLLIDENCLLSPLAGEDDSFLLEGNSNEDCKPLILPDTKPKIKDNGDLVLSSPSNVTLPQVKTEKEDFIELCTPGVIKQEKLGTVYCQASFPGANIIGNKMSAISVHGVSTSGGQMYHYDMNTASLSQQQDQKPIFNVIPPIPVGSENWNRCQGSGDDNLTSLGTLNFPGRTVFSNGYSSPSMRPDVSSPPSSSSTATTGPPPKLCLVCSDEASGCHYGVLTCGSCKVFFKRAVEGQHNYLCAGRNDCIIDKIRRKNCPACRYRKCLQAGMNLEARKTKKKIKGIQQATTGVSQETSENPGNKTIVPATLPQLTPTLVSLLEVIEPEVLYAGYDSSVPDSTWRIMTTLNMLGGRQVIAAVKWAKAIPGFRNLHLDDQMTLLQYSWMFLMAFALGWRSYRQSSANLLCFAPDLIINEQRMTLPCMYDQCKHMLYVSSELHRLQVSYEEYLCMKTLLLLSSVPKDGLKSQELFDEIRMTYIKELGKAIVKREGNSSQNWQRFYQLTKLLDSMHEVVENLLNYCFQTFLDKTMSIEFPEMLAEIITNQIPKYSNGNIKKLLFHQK
row,SMILES,Potency
1,CC1=C[C@@H]2c3cccc4[nH]cc(c34)C[C@H]2N(C)C1,> 46 µM
2,Clc1ccc(COC(Cn2ccnc2)c2ccc(Cl)cc2Cl)c(Cl)c1 (stereo unspecified),> 20.6 µM
3,CCCOc1ccc2[nH]cc(C3=CCNCC3)c2n1,> 46 µM

# Molecular target: Cytochrome P450 3A4 (Homo sapiens) (UniProt P08684)
# Assay: qHTS Assay for Inhibitors and Substrates of Cytochrome P450 3A4 (AID 884); also: nearly all actives have a fitted effect of over 50% in size; also: potency is read from the fitted curve at half-maximal effect; as to activity change, negative = inhibition: % is scaled to controls: 0 for no effect and ±100 for the full control effect
# Details: recombinant CYP3A4, Luciferin-PPXE luminescence; series mostly up to 57.1 µM; activity change, negative = inhibition: at the top concentration
# Summary of the method: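 20 nM human CYP3A4 with 25 uM Luciferin-PPXE (at KM) in 200 mM KPO4, preincubated 10 min with compound; NADPH regeneration started a 60 min RT reaction. Luciferin detected by luminescence, normalized to 57 uM ketoconazole as full inhibition.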
# Chain of Cytochrome P450 3A4 (Homo sapiens) (P08684 whole entry, looked up): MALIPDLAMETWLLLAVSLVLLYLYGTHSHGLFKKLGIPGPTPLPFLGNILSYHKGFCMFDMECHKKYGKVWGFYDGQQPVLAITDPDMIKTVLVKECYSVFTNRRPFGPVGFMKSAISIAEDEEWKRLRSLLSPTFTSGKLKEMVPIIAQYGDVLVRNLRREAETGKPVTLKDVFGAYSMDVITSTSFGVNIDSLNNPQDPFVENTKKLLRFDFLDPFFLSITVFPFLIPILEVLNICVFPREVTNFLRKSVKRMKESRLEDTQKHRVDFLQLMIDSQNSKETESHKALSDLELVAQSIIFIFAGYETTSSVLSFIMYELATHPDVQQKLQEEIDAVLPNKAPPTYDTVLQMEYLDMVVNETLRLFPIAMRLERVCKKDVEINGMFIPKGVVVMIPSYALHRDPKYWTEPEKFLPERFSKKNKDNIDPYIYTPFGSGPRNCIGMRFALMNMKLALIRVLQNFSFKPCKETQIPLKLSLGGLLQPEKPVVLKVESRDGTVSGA
SMILES,"activity change, negative = inhibition",Potency
C[C@@]12CCC(OS(=O)(=O)O)C[C@@H]1CCC1C2CC[C@]2(C)C(=O)CCC12 (stereo partly specified),-12%,
CCCOc1ccc2[nH]cc(C3=CCNCC3)c2n1,,2.51 µM (active)
CCC1CN2CCC1CC2C(O)c1ccnc2ccccc12 (stereo unspecified),-3.1%,
C/C=C1/CN2CC[C@]34C(=C(C=O)[C@H]1C[C@@H]23)Nc1ccccc14,-10.2%,
O=C(O)CF,-11.7%,
OC1(c2ccc(Cl)cc2)CCN(Cc2c[nH]c3ccccc23)CC1,61.9%,

# Molecular target: Cytochrome P450 3A4 (Homo sapiens) (UniProt P08684)
# Assay: qHTS Assay for Activators of Cytochrome P450 3A4 (AID 885); also: nearly all actives have a fitted effect of over 65% in size; also: potency is read from the fitted curve at half-maximal effect
# Details: recombinant CYP3A4, Luciferin-PPXE luminescence, 60 min; series mostly up to 57.1 µM; activity change, positive = activation: at the top concentration
# Summary of the method: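 Steps: enzyme/substrate mix dispensed; compound added, 10 min RT; NADPH regeneration solution added, 60 min RT; luciferin detection buffer stops reaction; 20 min later luminescence measured.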
SMILES,"activity change, positive = activation",Potency
Clc1ccc(COC(Cn2ccnc2)c2ccc(Cl)cc2Cl)c(Cl)c1 (stereo unspecified),-90.1%,
CCCOc1ccc2[nH]cc(C3=CCNCC3)c2n1,-76.3%,
OC1(c2ccc(Cl)cc2)CCN(Cc2c[nH]c3ccccc23)CC1,,2.51 µM (active)

# System: not listed separately
# Assay: Confirmation and Secondary Assay for Modulators of Hemoglobin Beta Chain Splicing at IVS2 654 locus (AID 910);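 also: HeLa cells stably carrying EGFP split by mutant beta-globin IVS2-654 intron; % of control where 0% means no effect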
# Details: HeLa EGFP-654 splicing reporter, GFP fluorescence, 48 h; series mostly up to 46.1 µM; activation (splicing correction): at the top concentration
# Summary of the method: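 HeLa cells stably expressing EGFP interrupted by β-globin IVS2-654 intron, seeded overnight in Opti-MEM/2% FCS, then treated 2 days at 37 °C. Restored splicing read as total peak GFP intensity per well by laser scanning cytometry (488 nm excitation, 500–520 nm emission); 500 nM antisense PNA as control.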
row,SMILES,activation (splicing correction)
1,Clc1ccc(COC(Cn2ccnc2)c2ccc(Cl)cc2Cl)c(Cl)c1 (stereo unspecified),-5.16%
2,C[C@@]12CCC(OS(=O)(=O)O)C[C@@H]1CCC1C2CC[C@]2(C)C(=O)CCC12 (stereo partly specified),-0.393% [at 38.3 µM]
3,O=C(O)CF,-0.663% [at 38.3 µM]
4,O=c1ccc2c(O)c3ccoc3cc2o1,5.3%

# System: not listed separately
# Assay: Confirmation and Secondary Assay for Modulators of Hemoglobin Beta Chain Splicing at IVS2 705 locus (AID 930);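 also: HeLa cells stably expressing the EGFP-705 splicing reporter; GFP fluorescence per well restored by corrected splicing of the IVS2-705 intron in EGFP; % of control where 0% means no effect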
# Details: HeLa EGFP-705 splicing reporter, GFP fluorescence, 48 h; series mostly up to 46.1 µM; activation: at the top concentration
# Summary of the method: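 Secondary splice-site specificity test uses HeLa expressing CMV-driven EGFP interrupted by IVS2-705; cells were treated 2 days at 37C with 500 nM antisense PNA as positive control.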
row,SMILES,activation
1,Clc1ccc(COC(Cn2ccnc2)c2ccc(Cl)cc2Cl)c(Cl)c1 (stereo unspecified),0.935%
2,C[C@@]12CCC(OS(=O)(=O)O)C[C@@H]1CCC1C2CC[C@]2(C)C(=O)CCC12 (stereo partly specified),0.382% [at 38.3 µM]
3,O=C(O)CF,-1.04% [at 38.3 µM]
4,O=c1ccc2c(O)c3ccoc3cc2o1,0.278%

# Molecular target: Alpha-galactosidase (Coffea arabica) (UniProt Q42656)
# Assay: Counterscreen for Glucocerebrosidase Inhibitors: qHTS Assay for Coffee Bean alpha-Galactosidase at pH 5.9 (AID 998);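 also: plate controls were uninhibited enzyme for no effect and no-enzyme basal signal for full effect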
# Details: coffee bean alpha-galactosidase enzyme assay; series mostly up to 76.9 µM; activity, negative = inhibition: at the top concentration
# Summary of the method: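 Green coffee bean enzyme (2 nM) with 4-methylumbelliferyl alpha-D-galactopyranoside (80 uM) in 50 mM citric acid, 0.005% Tween-20, pH 5.9, 20 min at room temperature; compounds 0.7 nM–77 uM. Stopped at pH 10, fluorescence Ex365/Em440; Hill-fit AC50.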
# Chain of Alpha-galactosidase (Coffea arabica) (Q42656 whole entry, looked up): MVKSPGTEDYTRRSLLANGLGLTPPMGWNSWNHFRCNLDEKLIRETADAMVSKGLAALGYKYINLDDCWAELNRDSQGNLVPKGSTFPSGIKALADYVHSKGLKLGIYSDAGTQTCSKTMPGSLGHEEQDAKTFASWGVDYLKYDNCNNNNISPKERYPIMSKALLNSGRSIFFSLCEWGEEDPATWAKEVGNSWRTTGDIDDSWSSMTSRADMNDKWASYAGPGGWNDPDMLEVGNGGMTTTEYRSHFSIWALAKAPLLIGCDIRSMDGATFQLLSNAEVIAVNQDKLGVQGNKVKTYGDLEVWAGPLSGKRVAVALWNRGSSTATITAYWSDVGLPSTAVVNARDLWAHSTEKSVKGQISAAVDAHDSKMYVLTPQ
SMILES,"activity, negative = inhibition",outcome
OC1(c2ccc(Cl)cc2)CCN(Cc2c[nH]c3ccccc23)CC1,-5.48%,
O=S(=O)(c1cccc2c(Cl)cccc12)N1CCCNCC1,2.29%,
O=S(=O)(c1cccc2c(I)cccc12)N1CCCNCC1,-1.28%,
CNCC[C@H](Oc1ccc(C(F)(F)F)cc1)c1ccccc1,,inactive

# System: not listed separately
# Assay: qHTS Assay for Lipid Storage Modulators (AID 1519; calls by dose curve; also: % is scaled to controls: 0 for no effect and ±100 for the full control effect)
# Details: Drosophila S3 cells, BODIPY lipid droplet/cell ratio, laser cytometry; at 57.5 µM (top of the series); cells loaded with oleic acid
# Summary of the method: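 Cells seeded at 5,000 per well were treated with compounds over a concentration series and loaded with oleic acid (400 uM, as added). Lipid droplet fluorescence (488 nm excitation, 500-530 nm channel) was read by laser-scanning cytometry and normalized to 20 uM Triacsin C.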
row,SMILES,"activity change, negative = inhibition"
1,Clc1ccc(COC(Cn2ccnc2)c2ccc(Cl)cc2Cl)c(Cl)c1 (stereo unspecified),3.93%
2,C[C@@]12CCC(OS(=O)(=O)O)C[C@@H]1CCC1C2CC[C@]2(C)C(=O)CCC12 (stereo partly specified),7.66%
3,CCC1CN2CCC1CC2C(O)c1ccnc2ccccc12 (stereo unspecified),-3.02%
4,C/C=C1/CN2CC[C@]34C(=C(C=O)[C@H]1C[C@@H]23)Nc1ccccc14,-2.11%
5,O=C(O)CF,3.91%
6,OC1(c2ccc(Cl)cc2)CCN(Cc2c[nH]c3ccccc23)CC1,1.03%
7,O=c1ccc2c(O)c3ccoc3cc2o1,15.3%
